High-throughput results: PubChem, National Center for Advancing Translational Sciences (NCATS)
ALOX12 inhib: qHTS Assay for Inhibitors of 12-hLO (12-human lipoxygenase); Polyunsaturated fatty acid lipoxygenase ALOX12 (Homo sapiens), P18054; purified 12-hLO, xylenol orange hydroperoxide absorbance; Potency, µM (doses to about 57.1 µM), inactives show top-dose activity change, negative = inhibition, most hits filed as inhibitors; hit rate 0.12% among 150,000; AID 1452, 2008; note: potency is the fitted concentration of half-maximal effect; % is set by controls: 0 for no effect and ±100 for the full control effect; nearly all actives have a fitted effect of over 55% in size
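Purified human 12hLO (150 nM), preincubated 15 min with compound, then 40 uM arachidonic acid for 30 min, room temperature, Hepes pH 7.0 with 0.01% Triton X-100. Hydroperoxide detected by ferrous iron/xylenol orange; 573/405 nm absorbance ratio gives reaction progress.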
HttQ103 aggreg: qHTS Multiplex Assay to Identify Dual Action Probes in a Cell Model of Huntington: Aggregate Formation (GFP). Potency, µM (titrated, usually from 46.1 µM), inactives show top-dose activity change, negative = inhibition, actives largely listed as inhibitors. hit rate 1.1% among 220,000. PC12 HttQ103-GFP aggregates, Acumen cytometry, 40 h; note: potency is the fitted concentration of half-maximal effect; % is set by controls: 0 for no effect and ±100 for the full control effect; nearly all actives have a fitted effect of over 60% in size
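Inducible Q103 Huntingtin exon 1–GFP PC12 line, 1500 cells/well in phenol red free DMEM with 5% equine and 5% calf serum. Tebufenozide 100 nM induced expression; compounds titrated; aggregates quantified by cytometry.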
NPSR antagonist: qHTS Assay for Antagonists of the Neuropeptide S Receptor: cAMP Signal Transduction. hit rate 1% among 220,000. CHO-NPSR cells, cAMP TR-FRET, antagonist mode. Q6W5P4. Potency, µM (series often up to 38.3 µM), for inactives: at the top dose activity change, negative = inhibition, hits mostly inhibitors; note: potency is the fitted concentration of half-maximal effect; % is set by controls: 0 for no effect and ±100 for the full control effect; nearly all actives have a fitted effect of over 50% in size
Target sequence (Q6W5P4 whole entry, looked up): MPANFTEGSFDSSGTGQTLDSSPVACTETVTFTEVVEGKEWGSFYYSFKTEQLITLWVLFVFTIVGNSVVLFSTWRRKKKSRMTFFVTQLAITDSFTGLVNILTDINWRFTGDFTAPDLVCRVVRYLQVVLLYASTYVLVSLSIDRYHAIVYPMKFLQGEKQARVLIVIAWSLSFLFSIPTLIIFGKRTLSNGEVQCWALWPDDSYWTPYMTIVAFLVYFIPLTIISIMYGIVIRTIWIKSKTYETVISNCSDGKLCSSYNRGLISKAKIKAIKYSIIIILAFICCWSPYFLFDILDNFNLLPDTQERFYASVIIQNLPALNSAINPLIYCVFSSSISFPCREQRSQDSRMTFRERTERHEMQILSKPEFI
IMPase inh: qHTS Assay for Identifying the Cell-Membrane Permeable IMPase Inhibitors. Inositol monophosphatase 1 (Rattus norvegicus), P97697. CHO-M1 cells, IP1 accumulation, HTRF TR-FRET ratio. inhibition (IP1 accumulation), % at 46.1 µM. 120,000 tested, under 10 active. AID 901, 2007; active = well fitted curve in the direction sought with a large enough effect in the signal ratio, not every such curve was filed as active; inconclusive = small, poorly fitted or top-dose-only effect, or a change in a side signal; inactive = no such curve, though single readings can be large or run the other way; the % refers to the signal ratio;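 note: cells stimulated with carbachol in lithium chloride buffer; plate controls were DMSO basal wells for no effect and reference inhibitor wells for full effect; higher means more IMPase inhibition seen as more IP1 and lower FRET ratio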
Target sequence (P97697 whole entry, looked up): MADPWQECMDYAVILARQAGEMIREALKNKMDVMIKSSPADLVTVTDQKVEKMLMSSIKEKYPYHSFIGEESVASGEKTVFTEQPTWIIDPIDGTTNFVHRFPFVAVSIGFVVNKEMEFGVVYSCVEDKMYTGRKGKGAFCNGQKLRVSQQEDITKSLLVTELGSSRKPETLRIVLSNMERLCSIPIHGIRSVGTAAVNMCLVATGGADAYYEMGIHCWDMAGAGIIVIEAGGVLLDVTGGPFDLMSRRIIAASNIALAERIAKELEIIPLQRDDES
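CHO-M1 cells (CHO stably expressing M1 receptor), compound up to 46 uM final, stimulated with carbachol (50 uM as added) in buffer with 50mM LiCl, pH 7.4, 30 min at 37C. Cytosolic IP1 read by TR-FRET; AC50 from Hill fits.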
PNC inhibitor: High Content Assay for Compounds that inhibit the Assembly of the Perinucleolar Compartment; PC3M PTB-GFP, PNC prevalence imaging, 16 h; stronger effect = lower value; hit rate 3.1% among 140,000; activity change (PNC), negative = inhibition, % at 10 µM; AID 2417, 2010;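 active = readout at or below -70, meaning at least 70% loss of cells showing the perinucleolar compartment, a nuclear body marking cancer cells; inconclusive = readout between -30 and a set limit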;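 note: plate controls were DMSO wells for no effect and camptothecin positive control wells for full effect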
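Compounds are pinned in duplicate onto adhered PC3M cells stably expressing GFP-tagged PTB and incubated 16 h at 37 C. Cells are then fixed, nuclei stained with Hoechst, and PNC-positive cells counted.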
HTT cytoprotect: qHTS Multiplex Assay to Identify Dual Action Probes in a Cell Model of Huntington: Cytoprotection (ATP); hit rate 0.14% among 230,000; AID 1471, 2008; Potency, µM (doses to about 56.4 µM), without a hit: cytoprotection (ATP increase), most hits filed as activators; PC12 HTT-Q103 induced, cytoprotection, ATP luminescence, 40 h; note: potency is the fitted concentration of half-maximal effect; % of control where 0% means no effect; nearly all actives have a fitted effect of over 45% in size
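PC12 cells with ecdysone-inducible HTT exon 1 Q103-GFP, induced with 100 nM tebufenozide and co-treated with library compounds in a dose series (1536-well, 1500 cells/well). Cytoprotection read as ATP content by ATPlite luminescence.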
An asterisk follows results filed as active; [ ] = another dose, or the depositor's remark. Rows were chosen to be rich in hits. Some 3.3% of all compounds tested hit in one or more screens of this group. Unless noted, calls come from the whole dose curve; as a rule, active = well fitted curve in the direction sought with a large enough effect; inconclusive = small, poorly fitted or top-dose-only effect, or another doubt; inactive = no such curve, though single readings can be large; an effect the other way counts as inactive or inconclusive.

Results for Cc1cccc(OCCN2CSC(=S)N(C)C2)c1 ?
ALOX12 inhib: -2%; HttQ103 aggreg: -11%[9.22 µM]; NPSR antagonist: 6%[46.1 µM]; IMPase inh: 11; PNC inhibitor: inconclusive; HTT cytoprotect: -91%

What do the screens show for `O=C(Nc1nc2ccc(S(=O)(=O)N3CCCC3)cc2s1)C1CCCCC1`?
ALOX12 inhib: 0%; HttQ103 aggreg: -12%; NPSR antagonist: 7%[46.1 µM]; IMPase inh: 5; PNC inhibitor: -108*; HTT cytoprotect: -64%[10 µM]

How did COc1ccc(Cl)cc1N=Nc1ncc[nH]1 do in these assays?
ALOX12 inhib: -11%; IMPase inh: 7; HTT cytoprotect: inconclusive

Results for CCCn1nnc(NC(=O)/C=C/c2cc(Br)ccc2OC)n1 ?
HttQ103 aggreg: -8%; NPSR antagonist: -10%; HTT cytoprotect: -23%

What do the screens show for `CCOC(=O)C1C(=O)CC(C)(O)C(C(=O)OCC)C1c1ccc(N(CC)CC)cc1` (stereo not drawn)?
ALOX12 inhib: 2%; HttQ103 aggreg: 1%; NPSR antagonist: -19%; IMPase inh: 12; PNC inhibitor: -119*; HTT cytoprotect: -1%[10 µM]

How did COc1ccc(-c2cc(N3CCCC3)n3ncnc3n2)cc1 do in these assays?
ALOX12 inhib: -4%; HttQ103 aggreg: -31%; NPSR antagonist: -13%[46.1 µM]; IMPase inh: 6; PNC inhibitor: 9; HTT cytoprotect: -12%

How did O=C(Nc1ccc(Cl)cc1)C1CCC(=O)N1Cc1ccccc1Cl (stereo not drawn) do in these assays?
ALOX12 inhib: 1%; HttQ103 aggreg: inconclusive; NPSR antagonist: -18%[46.1 µM]; IMPase inh: 0; PNC inhibitor: -90*; HTT cytoprotect: 2%

How did Oc1c(Br)cc(Br)cc1CN(Cc1cc(Br)cc(Br)c1O)C1CCCCC1 do in these assays?
ALOX12 inhib: -16%[11.4 µM]; HTT cytoprotect: -6%[10 µM]

How did CCS(=O)(=O)c1ccc(-c2csc(-c3ccccc3)n2)c(Cl)c1Cl do in these assays?
ALOX12 inhib: 2%; HttQ103 aggreg: 11µM*; NPSR antagonist: inconclusive; IMPase inh: 6; PNC inhibitor: inconclusive; HTT cytoprotect: -2%[10 µM]

How did O=C(N/N=C/c1cn(-c2ccccc2)nc1-c1cc2ccccc2o1)c1cccnc1 do in these assays?
ALOX12 inhib: 0%; HttQ103 aggreg: 0%; NPSR antagonist: -29%; PNC inhibitor: -106*; HTT cytoprotect: 1%[10 µM]

How did N#CCCN(CC#Cc1ccccc1)OCc1ccccc1 do in these assays?
HTT cytoprotect: -10%[10 µM]

What do the screens show for `Cc1ccccc1N1CCN(Cc2c[nH]c3ccccc23)CC1`?
ALOX12 inhib: -9%; HttQ103 aggreg: 22µM*; NPSR antagonist: -7%[46.1 µM]; IMPase inh: 0; PNC inhibitor: 15; HTT cytoprotect: -53%[10 µM]

What do the screens show for `COc1cccc(-c2nn(-c3ccccc3)cc2C(=O)Nc2nccs2)c1`?
ALOX12 inhib: -26%; HttQ103 aggreg: inconclusive; NPSR antagonist: -15%[46.1 µM]; IMPase inh: 1; PNC inhibitor: inconclusive; HTT cytoprotect: -46%

What do the screens show for `CC(=O)OCC(=O)[C@@]1(O)CC[C@@H]2[C@H]3CCC4=CC(=O)CC[C@]4(C)[C@]3(F)[C@@H](O)C[C@@]21C`?
ALOX12 inhib: 5%[25.6 µM]; IMPase inh: 5[20.6 µM]; HTT cytoprotect: -44%[17.1 µM]

Results for Cc1nc2ccccc2n1/N=C/c1ccc([N+](=O)[O-])s1 ?
ALOX12 inhib: 5%; HttQ103 aggreg: 5µM*; NPSR antagonist: -3%; PNC inhibitor: 39; HTT cytoprotect: 2%[10 µM]

How did O=C(Nc1ccc2c(c1)OCO2)c1ccc(Br)c(S(=O)(=O)N2CCCC2)c1 do in these assays?
ALOX12 inhib: -4%; HttQ103 aggreg: 13µM*; NPSR antagonist: -20%[46.1 µM]; IMPase inh: 8; PNC inhibitor: 26; HTT cytoprotect: -7%

What do the screens show for `Cc1ccc(CS(=O)(=O)Cc2ccc(C(=O)NCC3CCCO3)o2)cc1` (stereo not drawn)?
ALOX12 inhib: 1%; HttQ103 aggreg: 13%; NPSR antagonist: -10%[46.1 µM]; IMPase inh: 1; PNC inhibitor: 63; HTT cytoprotect: 5%

What do the screens show for `COC(=O)c1sccc1NC(=O)c1sccc1C`?
ALOX12 inhib: -2%; HttQ103 aggreg: -4%; NPSR antagonist: 6%[46.1 µM]; IMPase inh: 4; PNC inhibitor: -100*; HTT cytoprotect: -8%[10 µM]

What do the screens show for `CCCOc1ccc(NC(=O)CC2C(=O)N(C)C(=S)N2Cc2cccs2)cc1` (stereo not drawn)?
ALOX12 inhib: 4%; HttQ103 aggreg: 15%; NPSR antagonist: -13%; IMPase inh: -1; PNC inhibitor: -119*; HTT cytoprotect: -7%[10 µM]

How did C[C@H]1Cc2c(COc3ccccc3)nc3c(c2CO1)CN(S(=O)(=O)c1ccc(C#N)cc1)CC3 do in these assays?
ALOX12 inhib: 3%[11.4 µM]; HTT cytoprotect: -38%[10 µM]

How did O=C(N1CCOCC1)n1nnc2ccccc21 do in these assays?
ALOX12 inhib: -8%; HttQ103 aggreg: 9%; NPSR antagonist: -9%[46.1 µM]; IMPase inh: -2; PNC inhibitor: inconclusive; HTT cytoprotect: -58%

Results for COC(=O)N[C@H](CC(C)=O)c1ccccc1 ?
ALOX12 inhib: -3%; HttQ103 aggreg: -2%; NPSR antagonist: 16%; PNC inhibitor: -99*

What do the screens show for `C#CCOc1ccc(-c2nnc(Nc3ccc(NC(C)=O)cc3)c3ccccc23)cc1`?
IMPase inh: 3

What do the screens show for `COC(=O)c1ccccc1NC(=O)C1CCCN(S(=O)(=O)c2ccccc2)C1` (stereo not drawn)?
ALOX12 inhib: -8%; HttQ103 aggreg: -9%; NPSR antagonist: -24%[46.1 µM]; IMPase inh: 11; PNC inhibitor: inconclusive; HTT cytoprotect: 2%

What do the screens show for `Cc1cccc(OCCNc2nc3c(c(=O)n(C)c(=O)n3C)n2C)c1`?
ALOX12 inhib: 0%; HttQ103 aggreg: 4%; NPSR antagonist: 0%[46.1 µM]; IMPase inh: 2; PNC inhibitor: -97*; HTT cytoprotect: 4%[4.97 µM]

Results for COc1cccc(/C=N/n2c(N)c(S(=O)(=O)c3cccs3)c3nc4ccccc4nc32)c1 ?
ALOX12 inhib: -3%; HttQ103 aggreg: 2%; NPSR antagonist: -3%[46.1 µM]; IMPase inh: 4; PNC inhibitor: inconclusive; HTT cytoprotect: -21%

What do the screens show for `C=C1c2cccc(C(F)(F)F)c2O[C@H](C(=O)OCC)[C@@H]1CCCCCC`?
ALOX12 inhib: 1%[0.00818 µM]; HTT cytoprotect: 5%

Results for COc1cccc(Nc2nc(C)cc(C)c2C#N)c1 ?
ALOX12 inhib: 1%; HttQ103 aggreg: -3%; NPSR antagonist: 18%[46.1 µM]; IMPase inh: 1; PNC inhibitor: -100*; HTT cytoprotect: 13%[10 µM]
